Assay outcomes as filed in PubChem.
PK Bst: alters activity of Bacillus stearothermophilus pyruvate kinase; purified pyruvate kinase, luminescence ATP production; ribose 5-phosphate activator present at AC10; Potency, µM; 1.2% of 51,000 active; AID 361; in the data active = potency below about 11 µM; inconclusive = mostly about 12 µM to 25 µM;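 the screen sought inhibitors and activators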
HADH2 inhib: blocks human hydroxyacyl-CoA dehydrogenase type II; Q99714; recombinant HADH2, NADH fluorescence, beta-hydroxybutyryl-CoA; Potency, µM (top dose mostly 57.1 µM), most hits filed as inhibitors; 3.4% of 73,000 active; AID 886; also: nearly all actives have a fitted effect of over 60% in size
Target sequence (Q99714 whole entry, looked up, one chain of several): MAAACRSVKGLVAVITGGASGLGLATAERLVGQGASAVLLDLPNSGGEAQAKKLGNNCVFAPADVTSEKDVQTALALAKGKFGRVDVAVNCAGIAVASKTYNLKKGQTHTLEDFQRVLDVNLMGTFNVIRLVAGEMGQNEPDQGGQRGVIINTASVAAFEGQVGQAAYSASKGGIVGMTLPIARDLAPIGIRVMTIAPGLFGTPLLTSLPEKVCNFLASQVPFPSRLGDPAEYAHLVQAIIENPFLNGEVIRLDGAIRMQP
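His-tagged recombinant enzyme from E. coli, 20 nM, preincubated 15 min RT with compound; reaction started with 1 mM NAD+ and 90 uM beta-hydroxybutyryl-CoA in 100 mM Tris-HCl pH 9.0. NADH fluorescence (ex 360/em 450) read over 4 min; last-minus-first difference.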
HSD17B inh: HSD17B dehydrogenase inhibition; AID 893; Potency, µM (titrated, usually from 57.1 µM), actives largely listed as inhibitors; 7.6% of 75,000 active; recombinant HSD17B10, NADH fluorescence kinetic;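 also: the protocol describes HADH2 (HSD17B10) and not the HSD17B4 of the title; nearly all actives have a fitted effect of over 70% in size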
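His-tagged E. coli-expressed HADH2 at 20 nM in 100 mM Tris-HCl pH 9.0 with 0.01 % Tween-20, preincubated 15 min with compound at room temperature. Reaction with 1 mM NAD+ and 90 uM beta-hydroxybutyryl coenzyme A; NADH fluorescence (360/450 nm) read kinetically over 4 min, last minus first point.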
15-hLO inh: blocks human 15-lipoxygenase activity. purified 15hLO-1, xylenol orange hydroperoxide absorbance. Potency, µM (series often up to 57.1 µM), usual class: inhibitors. 1.4% of 74,000 active. AID 887; also: nearly all actives have a fitted effect of over 55% in size
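Hydroperoxide formed from arachidonic acid (50 uM) by purified human 15hLO-1 (40 nM) oxidizes ferrous iron, and the ferric-xylenol orange complex is read at 573 versus 405 nm. Compounds were preincubated 15 min; reaction ran 6 min at room temperature.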
ERK AVP inh: blocks ERK signaling stimulated by vasopressin; Potency, µM (series often up to 57.5 µM), usual class: inhibitors; HEK293-V1b, vasopressin-stimulated pERK AlphaScreen; 0.99% of 72,000 active; also: nearly all actives have a fitted effect of over 55% in size
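Overnight-seeded V1b-HEK293 cells in 1% FBS got compound, then vasopressin (25 nM final, 5 min, 37C), then lysis buffer. AlphaScreen detection of phospho-ERK; activity normalized to basal and full-stimulation controls.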
Luciferase inh: blocks Photinus pyralis firefly luciferase activity | P08659 | AID 411 | Potency, µM (highest dose often 57.1 µM), most hits filed as inhibitors | 2.2% of 72,000 active | purified firefly luciferase, luminescence, 8 min; also: nearly all actives have a fitted effect of over 40% in size
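Substrate buffer containing 10 uM ATP (pH 7.2 imidazole, Mg2+, KCl, detergent, BSA) is dispensed, compound pinned in, then luciferase/luciferin detector mix added. After 8 min at ambient temperature, light output is measured.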
Large screens that a line does not name were inactive. The list is not random: actives were taken first. Their share in the collection is about 11%. Unless noted, calls follow the shape of the dose curve; as a rule, active = well fitted curve in the direction sought with a large enough effect; inconclusive = small, poorly fitted or top-dose-only effect, or another doubt; inactive = no such curve, though single readings can be large; an effect the other way counts as inactive or inconclusive.

COC(=O)C/C=C\[C@@H](C)[C@@H](/C=N\OCC[C@@H]1C=C[C@H](OC(C)=O)[C@H](COC(C)=O)O1)OC	none (no result: PK Bst)
CN(C)c1ccc(NC(=O)c2cc3c(=O)n4ccccc4nc3n2C)cc1	HSD17B inh inconclusive
CCCn1c(-c2ccc(F)cc2)nc2c(N3CCN(Cc4nc(OC)cc(OC)n4)CC3)nc(C)nc21	HSD17B inh inconclusive (no result: PK Bst, Luciferase inh)
COC(=O)C(N)CS (stereo not given)	none (no result: PK Bst, HADH2 inhib, Luciferase inh)
O=c1[nH]c2cc3c(cc2cc1C(c1nnnn1C1CCCCC1)N1CCSCC1)OCCO3 (stereo not given)	HSD17B inh 25µM, 15-hLO inh inconclusive, ERK AVP inh inconclusive
CCCCCCCCCCCCCCCCCCNC(=O)OC[C@@H](COP(=O)([O-])OCC[n+]1ccsc1)OC	none (no result: PK Bst)
COc1ccc(N2C(=O)c3ccc(NC(C)=O)cc3C2=O)cc1	none
CCn1c(SCC(=O)N2CCCC2)nc2c1c(=O)n(C)c(=O)n2C	ERK AVP inh 20µM
N#Cc1c(/N=C/c2ccco2)sc2c1CCCCC2	PK Bst 0.523, ERK AVP inh inconclusive, Luciferase inh 0.794µM
COc1ccc(NC(=O)Nc2cccs2)cc1OC	HADH2 inhib inconclusive, HSD17B inh inconclusive, 15-hLO inh 20µM, ERK AVP inh inconclusive, Luciferase inh 25.1µM
CCN(CC)CCCCn1c(-c2ccccc2)nc2c(NCc3ccccc3)nc(C)nc21	HSD17B inh 25µM (no result: PK Bst, Luciferase inh)
CCCc1c(-c2ccc(O)cc2)nn(-c2ccc(O)cc2)c1-c1ccc(O)cc1	HADH2 inhib 3.16µM, HSD17B inh 15.8µM, 15-hLO inh inconclusive (no result: PK Bst)
Cn1nc(-c2ccc(Cl)cc2)c2cc(C(=O)NC3CC3)sc21	ERK AVP inh inconclusive (no result: PK Bst)
NC[C@@H](O)CSCc1ccc(Cl)cc1	none (no result: PK Bst)
N#C/C(=N\O)c1nc(-c2ccccc2)cs1	none (no result: HADH2 inhib, HSD17B inh, 15-hLO inh, ERK AVP inh)
Cc1ccc(S(=O)(=O)c2nc(-c3cccs3)oc2SCC(N)=O)cc1	PK Bst 9.1, HSD17B inh inconclusive
O=C(NCCCN1CCCCC1)c1ccc2c(=O)n(CCc3ccccc3)c(=O)[nH]c2c1	HSD17B inh 13µM
c1nc(N2CCC3(CC2)OCCO3)c2c3c(sc2n1)CCCC3	ERK AVP inh 31.6µM (no result: PK Bst)
N=C(N)c1ccc(OCCCCCOc2ccc(C(=N)N)cc2)cc1 (tested in a mixture with another compound)	none (no result: PK Bst)
COc1ccc(-c2nc3nc(C)c(Cc4ccccc4)c(=O)n3[nH]2)cc1	HSD17B inh 25.1µM
Cc1cc2ccc(=O)oc2cc1OC[C@@H](O)C(C)(C)O	HADH2 inhib 1.3µM, HSD17B inh 13µM (no result: PK Bst)
COc1ccc(Cc2nc(-c3cccs3)no2)cc1OC	none (no result: PK Bst)
Cn1c(N2CCOCC2)nc(-c2ccccc2)c1-c1ccccc1	HADH2 inhib 25µM, HSD17B inh 32µM
Cc1nc(N2CCOCC2)c2nc(-c3ccccc3)n(CCN3CCCC3)c2n1	HSD17B inh 25.1µM (no result: PK Bst, Luciferase inh)
Cc1cc(C)n(-c2ccc(C(=O)Nc3nnc(C4CC4)s3)cc2)n1	none
O=c1[nH]c(=S)c2[nH]c(=O)n(-c3ccccc3)c2[nH]1	HADH2 inhib inconclusive (no result: PK Bst)
CS(=O)(=O)N1CCC2(CC1)CN(C(=O)Nc1cccc(F)c1)C2	none (no result: PK Bst)
O=C1C2C3C=CC(CO)(O3)C2C(=O)N1c1ccc(-c2ccccc2)cc1 (stereo not given)	HSD17B inh 20µM (no result: PK Bst)
COc1ccc(C(=O)N2CCC3(CCN(Cc4cc(C(F)(F)F)cc(C(F)(F)F)c4)CC3)CC2)cc1	none (no result: PK Bst)
N[C@H](Cc1ccc(O)c(I)c1)C(=O)O	none (no result: PK Bst, HSD17B inh, 15-hLO inh, ERK AVP inh)
CCOC(=O)COc1ccc(S(=O)(=O)N2CCN(C(=O)OCC)CC2)cc1	none
Cn1cc(C(=O)c2ccc(Cl)cc2)cc1-c1nc2ccccc2n1C	HADH2 inhib inconclusive, HSD17B inh inconclusive, ERK AVP inh 32µM
O=C1c2nc3ccccn3c2C(=O)N1Cc1ccccc1	none (no result: PK Bst)
